# Inconclusive results are not listed. Entries that show only a call come without a potency. Active and inactive are the calls of the source. The call rests on the fitted dose curve; tested in HEK293 reporter line.
# Test: qHTS for Inhibitors of the Functional Ribonucleoprotein Complex (vRNP) of Lassa (LASV) Arenavirus: LASV Primary Screen - GLuc reporter signal (AID 1347082); further: nearly all actives have a fitted effect of over 60% in size
# Conditions: LASV minigenome vRNP, Gaussia luciferase reporter; series mostly up to 57.5 µM
row,Structure (SMILES),Potency
1,O=C(O)Cn1c(C(=O)Nc2nc(-c3ccccc3Cl)cs2)cc2ccccc21,inactive
2,COc1ccnc2c1CCCCC2S(=O)c1nc2ccccc2[nH]1 (stereo not drawn),inactive
3,CC1(C)O[C@@H]2C[C@H]3[C@@H]4C[C@H](F)C5=CC(=O)C=C[C@]5(C)[C@H]4[C@@H](O)C[C@]3(C)[C@]2(C(=O)CO)O1,inactive
4,CCc1cccc2c3c([nH]c12)C(CC)(CC(=O)O)OCC3 (stereo not drawn),inactive
5,CC(=O)Oc1ccc(C(=C2CCCCC2)c2ccc(OC(C)=O)cc2)cc1,inactive
6,CC(=O)O[C@H]1C[C@@H]2CC[C@@H]3[C@H](CC[C@@]4(C)[C@H]3C[C@H]([N+]3(C)CCCCC3)[C@@H]4OC(C)=O)[C@@]2(C)C[C@@H]1N1CCCCC1,inactive
7,CCCCOc1cc(C(=O)OCCN(CC)CC)ccc1N,inactive
8,O=C(O)CCc1nc(-c2ccccc2)c(-c2ccccc2)o1,inactive
9,O=c1[nH]cnc2c1ncn2[C@@H]1O[C@H](CO)[C@@H](O)[C@H]1O,inactive
10,CN1Cc2c(N)cccc2C(c2ccccc2)C1 (stereo not drawn),inactive
11,OC[C@]1(O)OC[C@@H](O)[C@H](O)[C@@H]1O,inactive
12,CCNC(=O)NCc1cccc(Cl)c1,inactive
13,CN(Cc1cc(Br)cc(Br)c1N)C1CCCCC1,inactive
14,Cc1cc2c(OCC(CNC(C)(C)C)OC(=O)c3ccccc3)cccc2[nH]1 (stereo not drawn),inactive
15,Cc1cc(C)c(/C=C2\C(=O)Nc3ccccc32)[nH]1,inactive
16,CN(C)CCCO[C@@H]1[C@H]2OC(C)(C)O[C@H]2O[C@@H]1C(O)CO (stereo partly drawn),inactive
17,C[C@]12CC[C@@H]3c4ccc(O)cc4CC[C@H]3[C@@H]1CCC2=O,inactive
18,O=C(O)C(=O)Nc1cccc(-c2nn[nH]n2)c1,inactive
19,CCN(CC)CCOC(=O)C1(c2ccccc2)CCCC1,inactive
20,CC(C)(C)CC(C)(C)c1ccc(O)c(Cc2ccc(Cl)cc2Cl)c1,inactive

row,Structure (SMILES),Potency
1,C[C@@H](O)[C@H](N)C(=O)O,inactive
2,c1ccc([C@H]2CN3CCSC3=N2)cc1,inactive
3,C[C@]12CC[C@@H]3c4ccc(O)cc4CC[C@H]3[C@@H]1C[C@@H](O)[C@@H]2O,inactive
4,Cc1ccc(S(=O)(=O)NC(=O)NC2CCCC2)cc1,inactive
5,NC(=O)C(=O)N/N=C/c1ccc([N+](=O)[O-])o1,inactive
6,COc1ccc2c(c1)c(CC(=O)OCC(=O)O)c(C)n2C(=O)c1ccc(Cl)cc1,inactive
7,O=C(O)c1ccccc1Nc1cc(Cl)ccc1C(=O)O,inactive
8,CCCCCCCCCCCCCCNCCO,inactive
9,O=c1oc2c(O)c(O)cc3c(=O)oc4c(O)c(O)cc1c4c23,inactive
10,CNC(=O)c1c(I)c(NC(=O)CCCCC(=O)Nc2c(I)c(C(=O)O)c(I)c(C(=O)NC)c2I)c(I)c(C(=O)O)c1I,inactive
11,Cc1ccc(O)c(-n2nc3ccccc3n2)c1,inactive
12,O=C1Nc2ccccc2C1(c1ccc(O)cc1)c1ccc(O)cc1,inactive
13,CCC1Nc2cc(Cl)c(S(N)(=O)=O)cc2S(=O)(=O)N1 (stereo not drawn),inactive
14,CN1[C@@H]2CC[C@H]1CC(OC(=O)c1c[nH]c3ccccc13)C2 (stereo partly drawn),inactive
15,CN1CCC(N(Cc2cccs2)c2ccccc2)CC1,inactive
16,C[C@@H](O)[C@H]1C(=O)N2C(C(=O)O)=C([C@H]3CCCO3)S[C@H]12,inactive
17,C=Cc1c(C)c2cc3[nH]c(cc4nc(cc5nc(cc1[nH]2)C(C)=C5CCC(=O)O)C(CCC(=O)O)=C4C)c(C)c3C=C,inactive
18,C=CC[N+]1([C@H]2C[C@H]3[C@@H]4CC[C@H]5C[C@H](OC(C)=O)[C@@H](N6CCCCC6)C[C@]5(C)[C@H]4CC[C@]3(C)[C@H]2OC(=O)CC)CCCCC1,inactive
19,C[C@]12CCC(=O)C=C1CC[C@@H]1[C@@H]2C(=O)C[C@@]2(C)[C@H]1CC[C@]2(O)C(=O)CO,inactive

# Test: qHTS for Inhibitors of the Functional Ribonucleoprotein Complex (vRNP) of Lassa (LASV) Arenavirus: Viability assay - alamar blue signal for LASV Primary Screen (AID 1347083); further: nearly all actives have a fitted effect of over 80% in size
# Conditions: cell viability, alamar blue fluorescence (LASV minigenome counter-screen); series mostly up to 57.5 µM
row,Structure (SMILES),Potency
1,O=C(O)Cn1c(C(=O)Nc2nc(-c3ccccc3Cl)cs2)cc2ccccc21,inactive
2,COc1ccnc2c1CCCCC2S(=O)c1nc2ccccc2[nH]1 (stereo not drawn),inactive
3,CC1(C)O[C@@H]2C[C@H]3[C@@H]4C[C@H](F)C5=CC(=O)C=C[C@]5(C)[C@H]4[C@@H](O)C[C@]3(C)[C@]2(C(=O)CO)O1,inactive
4,CCc1cccc2c3c([nH]c12)C(CC)(CC(=O)O)OCC3 (stereo not drawn),inactive
5,CC(=O)Oc1ccc(C(=C2CCCCC2)c2ccc(OC(C)=O)cc2)cc1,inactive
6,CC(=O)O[C@H]1C[C@@H]2CC[C@@H]3[C@H](CC[C@@]4(C)[C@H]3C[C@H]([N+]3(C)CCCCC3)[C@@H]4OC(C)=O)[C@@]2(C)C[C@@H]1N1CCCCC1,inactive
7,CCCCOc1cc(C(=O)OCCN(CC)CC)ccc1N,inactive
8,O=C(O)CCc1nc(-c2ccccc2)c(-c2ccccc2)o1,inactive
9,O=c1[nH]cnc2c1ncn2[C@@H]1O[C@H](CO)[C@@H](O)[C@H]1O,inactive
10,CN1Cc2c(N)cccc2C(c2ccccc2)C1 (stereo not drawn),inactive
11,OC[C@]1(O)OC[C@@H](O)[C@H](O)[C@@H]1O,inactive
12,CCNC(=O)NCc1cccc(Cl)c1,inactive
13,CN(Cc1cc(Br)cc(Br)c1N)C1CCCCC1,inactive
14,Cc1cc2c(OCC(CNC(C)(C)C)OC(=O)c3ccccc3)cccc2[nH]1 (stereo not drawn),inactive
15,Cc1cc(C)c(/C=C2\C(=O)Nc3ccccc32)[nH]1,inactive
16,CN(C)CCCO[C@@H]1[C@H]2OC(C)(C)O[C@H]2O[C@@H]1C(O)CO (stereo partly drawn),inactive
17,C[C@]12CC[C@@H]3c4ccc(O)cc4CC[C@H]3[C@@H]1CCC2=O,inactive
18,O=C(O)C(=O)Nc1cccc(-c2nn[nH]n2)c1,inactive
19,CCN(CC)CCOC(=O)C1(c2ccccc2)CCCC1,inactive
20,CC(C)(C)CC(C)(C)c1ccc(O)c(Cc2ccc(Cl)cc2Cl)c1,inactive

row,Structure (SMILES),Potency
1,C[C@@H](O)[C@H](N)C(=O)O,inactive
2,c1ccc([C@H]2CN3CCSC3=N2)cc1,inactive
3,C[C@]12CC[C@@H]3c4ccc(O)cc4CC[C@H]3[C@@H]1C[C@@H](O)[C@@H]2O,inactive
4,Cc1ccc(S(=O)(=O)NC(=O)NC2CCCC2)cc1,inactive
5,NC(=O)C(=O)N/N=C/c1ccc([N+](=O)[O-])o1,inactive
6,COc1ccc2c(c1)c(CC(=O)OCC(=O)O)c(C)n2C(=O)c1ccc(Cl)cc1,inactive
7,O=C(O)c1ccccc1Nc1cc(Cl)ccc1C(=O)O,inactive
8,CCCCCCCCCCCCCCNCCO,inactive
9,O=c1oc2c(O)c(O)cc3c(=O)oc4c(O)c(O)cc1c4c23,inactive
10,CNC(=O)c1c(I)c(NC(=O)CCCCC(=O)Nc2c(I)c(C(=O)O)c(I)c(C(=O)NC)c2I)c(I)c(C(=O)O)c1I,inactive
11,Cc1ccc(O)c(-n2nc3ccccc3n2)c1,inactive
12,O=C1Nc2ccccc2C1(c1ccc(O)cc1)c1ccc(O)cc1,inactive
13,CCC1Nc2cc(Cl)c(S(N)(=O)=O)cc2S(=O)(=O)N1 (stereo not drawn),inactive
14,CN1[C@@H]2CC[C@H]1CC(OC(=O)c1c[nH]c3ccccc13)C2 (stereo partly drawn),inactive
15,CN1CCC(N(Cc2cccs2)c2ccccc2)CC1,inactive
16,C[C@@H](O)[C@H]1C(=O)N2C(C(=O)O)=C([C@H]3CCCO3)S[C@H]12,inactive
17,C=Cc1c(C)c2cc3[nH]c(cc4nc(cc5nc(cc1[nH]2)C(C)=C5CCC(=O)O)C(CCC(=O)O)=C4C)c(C)c3C=C,inactive
18,C=CC[N+]1([C@H]2C[C@H]3[C@@H]4CC[C@H]5C[C@H](OC(C)=O)[C@@H](N6CCCCC6)C[C@]5(C)[C@H]4CC[C@]3(C)[C@H]2OC(=O)CC)CCCCC1,inactive
19,C[C@]12CCC(=O)C=C1CC[C@@H]1[C@@H]2C(=O)C[C@@]2(C)[C@H]1CC[C@]2(O)C(=O)CO,inactive

# — PubChem BioAssay (NCATS)
